Source: PubChem (National Center for Advancing Translational Sciences (NCATS))
In the library only some 7.9% were active in any assay of this set; here they are far more common.
MARV entry inh: Marburg virus entry inhibition. Marburg virus pseudotyped entry inhibition, cell reporter. Potency, µM (series often up to 37.8 µM), actives largely listed as inhibitors. hit rate 1.8% among 300,000. AID 540276; calls by dose curve; tested in HEK293 cells
FMDV antiviral: antivirals against foot and mouth disease virus; FMDV antiviral cell-based qHTS; Potency, µM (series often up to 57.9 µM), actives largely listed as inhibitors; hit rate 1.2% among 410,000; calls by dose curve; tested in HEK293T cells; further: read-out not given here; nearly all actives have a fitted effect of over 45% in size
HCV inhibitor: blocks hepatitis C virus. AID 651820. hit rate 3.4% among 340,000. Potency, µM (highest dose often 41.8 µM), usual class: inhibitors. Huh7.5.1 HCVcc-Cre infection, luciferase reporter, 44 h; active means well fitted inhibition curve with a large enough effect; inconclusive means small, poorly fitted or top-dose-only effect, or another doubt; inactive means no such curve, though single readings can be large or run the other way
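A cell-based infection assay in which seeded cells (1,000 per well) receive test compound after 4 h, are inoculated with HCVcc-Cre at approximately 0.5 moi, and are incubated 44 h before luminescence detection.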
HCMV inh: inhibitors of human cytomegalovirus | hit rate 4.5% among 410,000 | HFF cells, HCMV-luciferase reporter, 72 h; active compounds read low | activity change, negative = inhibition, % at 57.5 µM; in the data active means activity change below about -60%; inconclusive means no clear call, values can overlap the other calls; inactive means above about -39%
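After 16 h attachment at 37C, HFF cells received test compound and HCMV-luciferase (1 PFU/cell); reporter luminescence read 72 h later, data normalized against buffer-only and known inhibitor Salinomycin.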
LASV entry inh: blocks Lassa virus binding to or entry into cells | Lassa virus pseudotype entry inhibition, cell reporter | Potency, µM (series often up to 37.9 µM), hits mostly inhibitors | hit rate 1.2% among 300,000 | AID 540256; calls by dose curve; tested in HEK293 cells; further: nearly all actives have a fitted effect of over 50% in size
Large screens that a line does not name were inactive.

CN1CCN(c2ccc([N+](=O)[O-])cc2C(=O)c2ccc(Br)cc2)CC1	MARV entry inh inconclusive, HCMV inh inconclusive, LASV entry inh inconclusive
CCOC(=O)/C=c1/s/c(=C/c2ccc3cc(OC)ccc3c2)c(=O)n1CC(=O)NCC1CCCO1 (configuration not stated)	HCV inhibitor inconclusive
CCCN1CCC(NC(=O)Cc2ccc(C)cc2)CC1	none
Cc1nc(NC(=O)c2cc3c(s2)CCCCC3)sc1C(=O)N(C)C	HCV inhibitor 11.2µM
CC(=O)Nc1ccc(C(=O)CCl)cc1	FMDV antiviral 28µM (no result: LASV entry inh)
Cc1cccc(NC(=O)CCCCCn2c(=O)[nH]c3ccsc3c2=O)c1	MARV entry inh inconclusive (no result: HCV inhibitor)
O=C1OC(c2ccccc2)=NC12CC2c1ccc(Cl)cc1 (configuration not stated)	MARV entry inh inconclusive, FMDV antiviral 28.2µM, LASV entry inh inconclusive
CC(=O)OCC1=C[C@@H]2OC(=O)C3=CO[C@@H](O[C@@H]4O[C@H](CO)[C@@H](O)[C@H](O)[C@H]4O)[C@H]1[C@@H]32	none (no result: MARV entry inh, LASV entry inh)
Nc1ccn([C@@H]2O[C@H](C(=O)N(CCC3=CCCCC3)CC3CC3)[C@@H](O)[C@H]2O)c(=O)n1	none (no result: MARV entry inh, HCV inhibitor, LASV entry inh)
COc1ccc(C2C(Oc3ccccc3)C(=O)N2c2ccc(C)c(C)c2)cc1OC (configuration not stated)	MARV entry inh inconclusive, HCV inhibitor 11µM, LASV entry inh inconclusive
C=C(C)CNC(=S)N/N=C1\CCCCc2ccccc21	HCMV inh -61, LASV entry inh inconclusive
CCOC(=O)Nc1ccc2c(c1)N(C(=O)CN1CCN(C)CC1)c1ccccc1CC2	none (no result: MARV entry inh, LASV entry inh)
COc1cccc(-c2cnc3c(NC=O)cc(-c4ccc(O)c(OC)c4)cn23)c1	none (no result: MARV entry inh, HCV inhibitor, LASV entry inh)
CC1(C)Cc2nc3sc4c(N(CCO)CCO)ncnc4c3cc2CO1	none
CC(C)(C)c1cc(C(=O)/C=C/c2ccc(C(=O)O)cc2)cc(C(C)(C)C)c1	FMDV antiviral 25.1µM (no result: MARV entry inh, HCV inhibitor, HCMV inh, LASV entry inh)
CC(=O)Nc1ccc(NC(=O)Cn2cc3c(n2)CCCCC3)cc1	none (no result: HCV inhibitor)
COc1ccc(NC(=O)c2oc3c(c2C)-c2nn(Cc4c(F)cccc4Cl)cc2CC3)c(OC)c1	none (no result: MARV entry inh, HCV inhibitor)
Cc1nc(C)c(-c2ccc(SCC(=O)Nc3cccc(F)c3)nn2)s1	MARV entry inh inconclusive, FMDV antiviral inconclusive, HCV inhibitor 14µM, HCMV inh inconclusive, LASV entry inh inconclusive
Nn1cnnc1N/N=C\c1ccc(-c2ccccc2[N+](=O)[O-])o1	MARV entry inh inconclusive, LASV entry inh 14µM
O=C(/C=C/c1ccc2c(c1)OCO2)c1c(O)n(CCc2ccccc2)c(=O)[nH]c1=O	FMDV antiviral 13µM, HCMV inh -84, LASV entry inh inconclusive
Cc1nc(C)c(-c2csc(Nc3ccc(S(N)(=O)=O)cc3)n2)s1	MARV entry inh inconclusive, HCV inhibitor 11µM, LASV entry inh inconclusive
CCOc1ccc(-c2nc(N)ncc2Oc2cccc(OC)c2)c(O)c1	MARV entry inh inconclusive, FMDV antiviral inconclusive, HCV inhibitor 12.6µM, LASV entry inh inconclusive
CC(C)n1c(=O)c2oc3ccccc3c2n(Cc2ccccc2F)c1=O	none (no result: MARV entry inh, HCV inhibitor)
COc1cc(/C=C/C(=O)c2c(O)cc(C)oc2=O)ccc1O	none (no result: MARV entry inh, HCV inhibitor, HCMV inh, LASV entry inh)
Oc1ccccc1-c1nnc(SCCN2CCOCC2)n1Cc1ccccc1	HCV inhibitor inconclusive, HCMV inh -63.9
CCn1c(C)c(P(c2ccccc2)c2ccccc2)[n+]2ccccc12	MARV entry inh inconclusive, FMDV antiviral inconclusive, HCMV inh -61.1
CCc1ccccc1NC(=O)c1cc([N+](=O)[O-])ccc1N1CCOCC1	none
CN(C)C/C=C(/c1ccc(Br)cc1)c1cccnc1	MARV entry inh 7.1µM, HCV inhibitor inconclusive
Cn1nnnc1Sc1ncnc2scc(-c3ccc[nH]3)c12	FMDV antiviral inconclusive, HCMV inh -98 (no result: MARV entry inh, HCV inhibitor, LASV entry inh)
CCOc1ccc(CCNC(=O)Cn2nnc(-c3ccccc3Cl)n2)cc1OCC	none (no result: HCV inhibitor)
COc1ccccc1NC(=O)CN1CCN(CC(=O)Nc2ccc(S(N)(=O)=O)cc2)CC1	FMDV antiviral inconclusive, HCMV inh -64 (no result: MARV entry inh, LASV entry inh)
CC(C)CN1CCC2(CC1)CCN(C(=O)c1ccco1)CC2	none (no result: MARV entry inh, HCV inhibitor, HCMV inh, LASV entry inh)
CCC(CC)NC(=O)Nc1cccc(C)c1C	none (no result: MARV entry inh, LASV entry inh)
COc1ccccc1-c1nc(SCC(=O)N(C)c2ccccc2)c2c(=O)n(C)c(=O)n(C)c2n1	HCV inhibitor 6.3µM
Cc1ccc(S(=O)(=O)N(CC(=O)Nc2ccccc2-c2ccccc2)c2ccc(C)cc2C)cc1	MARV entry inh inconclusive, HCV inhibitor inconclusive, HCMV inh inconclusive, LASV entry inh inconclusive
COc1cc(NC(=O)c2cc3cc4ccc(C)cc4nc3o2)cc(OC)c1OC	MARV entry inh inconclusive, FMDV antiviral 3.16µM, LASV entry inh inconclusive (no result: HCV inhibitor)
COc1cccc(C(=O)C2CCCN(Cc3cnn(C(C)C)c3)C2)c1 (configuration not stated)	none
CC(=O)Nc1ncc(Cc2cccc(Cl)c2)s1	MARV entry inh inconclusive
CC(C)Oc1cccc(C(=O)C2CCCN(C(=O)c3ccccn3)C2)c1 (configuration not stated)	none (no result: MARV entry inh, LASV entry inh)
Cc1ccc(CCC(=O)Nc2ccc(Br)cc2)o1	none (no result: MARV entry inh, LASV entry inh)
Cc1cc(NC(=O)c2ccc([N+](=O)[O-])cc2)n(C)n1	none
OCCCn1c(-c2ccccc2)csc1=Nc1ccccc1	MARV entry inh inconclusive, FMDV antiviral inconclusive, HCV inhibitor inconclusive
Cc1ccc2oc(=O)n(CCNC(=O)Nc3ccccc3Cl)c2c1	FMDV antiviral inconclusive, LASV entry inh inconclusive (no result: HCV inhibitor)
O=C(COc1ccc(Cl)cc1)N1CCN(S(=O)(=O)c2cc(F)ccc2F)CC1	HCMV inh inconclusive (no result: MARV entry inh, HCV inhibitor, LASV entry inh)
COc1ccc(OC)c(-c2cc(C3CCN(c4ncccc4[N+](=O)[O-])CC3)[nH]n2)c1	MARV entry inh inconclusive, FMDV antiviral inconclusive, HCV inhibitor 11µM, LASV entry inh inconclusive
Cc1ccc(OCC(=O)Nc2cc(NC(=O)COc3ccc(C)cc3)cc(C(=O)O)c2)cc1	none (no result: MARV entry inh, LASV entry inh)
FC(F)(F)c1nc2nc(Cl)c(Cl)nc2[nH]1	none (no result: MARV entry inh, HCV inhibitor, LASV entry inh)
